Drawing on PubChem BioAssay (EPA / NIEHS), this text covers AC50 and outcome for four compounds.

Values joined by “and” are separate entries in the source; they are usually repeats but may differ in a detail not shown here. Equal entries are not always repeated. Where a structure was tested more than once in an assay, its records may differ in their call. Active and inactive are the calls of the source. The calls were made as follows: active = hit-call score of the fitted dose curve at least 0.9, where 1 is the maximum; inactive = score below 0.9.

Experiment [1] can be described thus: ATG_M_32_CIS: Attagene CIS-FACTORIAL HepG2 Assay for M32 Transcription Factor (Internal Marker) (AID 2282949).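 Also: background control marker of the multiplexed CIS panel rather than a real target.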 To be noted: HepG2 Attagene cis-factorial M32 reporter, mRNA; actives raise or lower the signal. The gist of the method: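 Following 24 h chemical exposure of HepG2 cells transiently expressing cis-promoter reporter constructs, reporter transcript levels were determined by RT-PCR with fluorescent labelling and capillary electrophoresis, then fitted bidirectionally against DMSO.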

Experiment [2] in a line: ATG_M_06_CIS: Attagene CIS-FACTORIAL HepG2 Assay for M06 Transcription Factor (Internal Marker) (AID 2282950). The note with it: HepG2 Attagene CIS-FACTORIAL M06 internal marker reporter; actives raise or lower the signal. The gist of the method:
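Internal background marker within multiplexed cis-reporter HepG2 system. Cells transiently transfected, dosed 24 h; reporter mRNA measured by RT-PCR, HpaI digestion and capillary electrophoresis. Bidirectional fit relative to DMSO.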

The target in experiment [3] is Hypoxia-inducible factor 1-alpha (Homo sapiens) (UniProt Q16665). The experiment can be described thus: ATG_HIF1a_CIS: Attagene CIS-FACTORIAL HepG2 Assay for human Hypoxia Inducible Factor 1 (HIF1A) (AID 2282951). The note with it: HepG2 Attagene cis-factorial HIF1a reporter transcription; actives raise or lower the signal. The essentials:
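Measures endogenous transcription-factor activity through cis-regulated reporter mRNA in HepG2. Cells dosed 24 h; transcripts quantified by RT-PCR with 6-FAM-labelled products separated by capillary electrophoresis; DMSO serves as negative control.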

Experiment [4] addresses Heat shock factor protein 1 (Homo sapiens) (UniProt Q00613). The experiment can be described thus: ATG_HSE_CIS: Attagene CIS-FACTORIAL HepG2 Assay for human Heat Shock Transcription Factor 1 (HSE) (AID 2282953). The note with it: HepG2 HSE cis-reporter, Attagene RNA transcription; actives raise or lower the signal. The gist of the method:
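HepG2 cells transfected with cis-promoter reporter units sensing endogenous transcription factor activity; reporter mRNA quantified 24 h post-dose by RT-PCR and capillary electrophoresis of 6-FAM-labelled products. Bidirectional fitting against DMSO.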

Experiment [5] is described as follows: ATG_MRE_CIS: Attagene CIS-FACTORIAL HepG2 Assay for human Metal Responsive Element (MRE) (AID 2282954). To be noted: HepG2 MRE cis-reporter transcription, Attagene multiplex; actives raise or lower the signal. The essentials: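 HepG2 cells transiently transfected with multiple cis-element reporter units measure endogenous MTF1-driven transcription. After 24 h compound exposure, reporter mRNA is quantified by RT-PCR with 6-FAM labelling, HpaI digestion and capillary electrophoresis; bidirectional fits versus DMSO.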

For experiment [6], the target named is Paired box protein Pax-6 (Homo sapiens) (UniProt P26367). The experiment can be described thus: ATG_Pax6_CIS: Attagene CIS-FACTORIAL HepG2 Assay for human Paired Box 6 (PAX6) (AID 2282956). To be noted: HepG2 CIS-FACTORIAL PAX6 reporter transcription, RNA readout; actives raise or lower the signal. The essentials:
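After twenty-four hours of chemical exposure, transfected HepG2 cells are harvested for RNA. Cis-promoter reporter transcripts are amplified, fluorescently labelled and sized by capillary electrophoresis, with gain and loss of signal scored against DMSO.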

A short description of experiment [7]: ATG_PXRE_CIS: Attagene CIS-FACTORIAL HepG2 Assay for human Pregnane X Receptor Element (PXRE) (AID 2282957). To be noted: HepG2 Attagene CIS-FACTORIAL PXRE reporter, mRNA; actives raise or lower the signal. The gist of the method:
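Transfect HepG2 with MRTUs (cis promoter elements); dose chemical, incubate 24 h; isolate RNA, RT with oligo(dT), PCR, 6-FAM label, HpaI cut, CE. Gain/loss fit vs DMSO.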

Experiment [8] in a line: ATG_PPRE_CIS: Attagene CIS-FACTORIAL HepG2 Assay for human Peroxisome Proliferator-activated Response Element (PPRE) (AID 2282958). To be noted: HepG2 PPRE cis-element reporter, Attagene transcription factor profiling; actives raise or lower the signal. The essentials:
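Cells are first transfected transiently with the multiplexed reporter library, then dosed for 24 h. Total RNA is reverse-transcribed, amplified, fluorescently end-labeled and HpaI-cut before capillary electrophoresis; activity is fitted bidirectionally against DMSO controls.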

Experiment [9] can be described thus: ATG_RORE_CIS: Attagene CIS-FACTORIAL HepG2 Assay for human RAR-related Orphan Receptor Element (RORE) (AID 2282959). To be noted: HepG2 Attagene cis-factorial RORE reporter, mRNA; actives raise or lower the signal. The gist of the method:
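Cells were HepG2 carrying transfected cis-regulated reporter constructs, dosed for 24 hours. Total RNA was reverse-transcribed and reporter cDNA amplified, fluorescently labeled and sized by capillary electrophoresis. Activity was fitted bidirectionally relative to DMSO.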

Experiment [10] is described as follows: ATG_Sox_CIS: Attagene CIS-FACTORIAL HepG2 Assay for human SRY-box transcription factor (SOX) (AID 2282960). The note with it: HepG2 Attagene cis-factorial SOX reporter, mRNA; actives raise or lower the signal. The gist of the method:
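Transient MRTU transfection of HepG2; 24 h compound incubation; TriZol RNA, oligo(dT) RT, PCR, 6-FAM primer extension, HpaI cut, CE. Bidirectional fit, DMSO = baseline.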

Experiment [11] addresses Transcription factor Sp1 (Homo sapiens) (UniProt P08047). The experiment can be described thus: ATG_Sp1_CIS: Attagene CIS-FACTORIAL HepG2 Assay for human Specificity Protein 1 (Sp1) (AID 2282961). To be noted: HepG2 Sp1 cis-reporter transcription, actives raise or lower the signal. The gist of the method:
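Endogenous Sp1 activity was gauged in human liver HepG2 cells bearing transfected reporter units under a cis-regulating promoter. After 24 h dosing, reporter mRNA was quantified by RT-PCR with capillary electrophoresis, and activity fitted bidirectionally versus DMSO.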

The nature of experiment [12]: ATG_SREBP_CIS: Attagene CIS-FACTORIAL HepG2 Assay for human Sterol Regulatory Element Binding (SREBP) (AID 2282962). The note with it: HepG2 Attagene cis-factorial SREBP reporter, mRNA; actives raise or lower the signal. The gist of the method:
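Twenty-four hours after chemical dosing of transfected HepG2 cultures, reporter RNA was converted to cDNA, amplified, end-labelled with 6-FAM and resolved by capillary electrophoresis. Responses were fitted relative to DMSO.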

In experiment [13] the target is Signal transducer and activator of transcription 3 (Homo sapiens) (UniProt P40763). The experiment can be described thus: ATG_STAT3_CIS: Attagene CIS-FACTORIAL HepG2 Assay for human Signal Transducer and Activator of Transcription 3 (STAT3) (AID 2282963). The note with it: HepG2, Attagene cis-factorial STAT3 reporter transcription; actives raise or lower the signal. The essentials: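 HepG2 cells transiently transfected with cis-element-driven multiple reporter transcription units; after 24 h chemical exposure, reporter mRNA measured by RT-PCR, 6-FAM primer-extension labelling, HpaI digestion and capillary electrophoresis. Bidirectional fitting versus DMSO baseline.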
Signal transducer and activator of transcription 3 (Homo sapiens), sequence (P40763 whole entry, looked up): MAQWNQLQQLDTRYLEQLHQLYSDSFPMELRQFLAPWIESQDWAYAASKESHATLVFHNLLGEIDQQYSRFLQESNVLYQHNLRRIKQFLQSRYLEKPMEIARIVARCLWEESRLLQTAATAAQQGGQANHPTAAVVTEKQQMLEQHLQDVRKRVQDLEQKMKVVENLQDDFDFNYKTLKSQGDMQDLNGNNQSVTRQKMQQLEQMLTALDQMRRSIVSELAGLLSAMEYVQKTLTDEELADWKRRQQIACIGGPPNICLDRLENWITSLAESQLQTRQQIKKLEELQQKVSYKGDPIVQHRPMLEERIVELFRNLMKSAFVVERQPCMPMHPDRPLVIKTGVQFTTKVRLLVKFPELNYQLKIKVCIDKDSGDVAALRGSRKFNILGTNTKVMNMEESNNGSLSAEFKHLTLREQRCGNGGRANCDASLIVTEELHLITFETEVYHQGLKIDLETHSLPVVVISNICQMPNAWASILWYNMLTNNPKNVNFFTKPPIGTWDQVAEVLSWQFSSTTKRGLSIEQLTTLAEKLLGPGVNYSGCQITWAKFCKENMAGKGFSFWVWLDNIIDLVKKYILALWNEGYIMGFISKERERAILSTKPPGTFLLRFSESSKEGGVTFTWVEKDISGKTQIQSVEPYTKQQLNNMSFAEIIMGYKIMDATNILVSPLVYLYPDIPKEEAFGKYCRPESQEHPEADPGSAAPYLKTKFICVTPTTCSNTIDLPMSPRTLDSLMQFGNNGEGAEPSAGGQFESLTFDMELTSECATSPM

Experiment [14] is described as follows: ATG_TA_CIS: Attagene CIS-FACTORIAL HepG2 Assay for human TA Basal Promoter (AID 2282964). To be noted: HepG2 Attagene CIS-factorial TA basal promoter reporter; actives raise or lower the signal. The essentials:
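HepG2 cells transiently transfected with multiple reporter units under cis promoter elements, reporting endogenous transcription factor activity; this endpoint tracks the TA basal promoter as background control. Reporter mRNA after 24 h dosing measured by RT-PCR/capillary electrophoresis; bidirectional fits versus DMSO.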

Experiment [15] is described as follows: ATG_TCF_b_cat_CIS: Attagene CIS-FACTORIAL HepG2 Assay for human T-Cell-Factor with beta-catenin (TCF/b-cat) (AID 2282965). To be noted: HepG2 TCF/beta-catenin cis-reporter transcription, actives raise or lower the signal. The gist of the method: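 Using capillary electrophoresis as the read-out, labelled reporter cDNA fragments from transiently transfected HepG2 were sized and quantified. Exposure lasted 24 hours; activity in either direction was referenced to DMSO.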

A short description of experiment [16]: ATG_TAL_CIS: Attagene CIS-FACTORIAL HepG2 Assay for human TAL Basal Promoter (AID 2282966).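 Also: background control endpoint measuring basal TAL promoter reporter mRNA not a specific factor.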 The note with it: HepG2 Attagene cis-factorial TAL promoter reporter; actives raise or lower the signal. The gist of the method: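 Fluorescence of labelled reporter cDNA fragments, resolved by capillary electrophoresis, gave the readout. Human HepG2 liver cells carried transiently transfected cis-element reporter units and were treated for 24 hours; activity was fitted bidirectionally against DMSO.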

The nature of experiment [17]: ATG_TGFb_CIS: Attagene CIS-FACTORIAL HepG2 Assay for human Transforming Growth Factor (TGF) (AID 2282967). To be noted: HepG2 Attagene CIS TGFb reporter, mRNA transcription; actives raise or lower the signal. The essentials:
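HepG2 cells transiently transfected with cis-promoter-driven multiple reporter units measure endogenous TF activity; reporter mRNA quantified at 24 h by RT-PCR, FAM labeling, HpaI digestion and capillary electrophoresis. Bidirectional fit vs DMSO.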

A short description of experiment [18]: ATG_VDRE_CIS: Attagene CIS-FACTORIAL HepG2 Assay for human Vitamin D Receptor Element (VDRE) (AID 2282968). The note with it: HepG2 VDRE cis-reporter transcription, actives raise or lower the signal. The essentials: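 HepG2 cells transiently transfected with cis-element reporter units, dosed 24 h; reporter mRNA measured by RT-PCR, 6-FAM labeling, HpaI digestion and capillary electrophoresis. Activity fitted bidirectionally against DMSO baseline.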

In experiment [19] the target is Hepatocyte nuclear factor 6 (Homo sapiens) (UniProt Q9UBC0). Briefly: ATG_HNF6_CIS: Attagene CIS-FACTORIAL HepG2 Assay for human Hepatocyte Nuclear Factor 6 (HNF6) (AID 2282952). The note with it: HepG2 Attagene cis-factorial HNF6 reporter transcription; actives raise or lower the signal. The essentials: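 HepG2, transient MRTU transfection (cis promoters); 24 h chemical exposure; total RNA → oligo(dT) RT → PCR → 6-FAM labelling → HpaI cut → CE; bidirectional fit vs DMSO.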
Hepatocyte nuclear factor 6 (Homo sapiens), sequence (Q9UBC0 whole entry, looked up): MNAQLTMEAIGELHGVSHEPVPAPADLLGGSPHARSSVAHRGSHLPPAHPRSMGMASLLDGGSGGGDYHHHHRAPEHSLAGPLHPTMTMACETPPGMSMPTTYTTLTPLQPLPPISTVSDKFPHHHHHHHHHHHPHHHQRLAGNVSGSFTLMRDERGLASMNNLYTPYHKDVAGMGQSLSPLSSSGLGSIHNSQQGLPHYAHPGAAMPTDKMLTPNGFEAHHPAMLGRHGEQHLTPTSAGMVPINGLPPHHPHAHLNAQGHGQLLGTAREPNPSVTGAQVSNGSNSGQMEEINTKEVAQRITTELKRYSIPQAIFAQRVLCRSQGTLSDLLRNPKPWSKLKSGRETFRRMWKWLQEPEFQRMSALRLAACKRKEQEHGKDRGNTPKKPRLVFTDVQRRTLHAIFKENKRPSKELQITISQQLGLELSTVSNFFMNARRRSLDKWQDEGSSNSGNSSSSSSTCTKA

The nature of experiment [20]: ATG_PBREM_CIS: Attagene CIS-FACTORIAL HepG2 Assay for human Phenobarbital-responsive Enhancer Module (PBREM) (AID 2282955). To be noted: HepG2 PBREM cis-reporter, Attagene multiplexed transcription; actives raise or lower the signal. The essentials: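 Fluorescence of labelled reporter cDNA fragments, resolved by capillary electrophoresis, gives mRNA induction in transfected HepG2 cells treated for 24 h; DMSO serves as negative control and baseline.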

Heat shock factor protein 1 (Homo sapiens), sequence (Q00613 whole entry, looked up): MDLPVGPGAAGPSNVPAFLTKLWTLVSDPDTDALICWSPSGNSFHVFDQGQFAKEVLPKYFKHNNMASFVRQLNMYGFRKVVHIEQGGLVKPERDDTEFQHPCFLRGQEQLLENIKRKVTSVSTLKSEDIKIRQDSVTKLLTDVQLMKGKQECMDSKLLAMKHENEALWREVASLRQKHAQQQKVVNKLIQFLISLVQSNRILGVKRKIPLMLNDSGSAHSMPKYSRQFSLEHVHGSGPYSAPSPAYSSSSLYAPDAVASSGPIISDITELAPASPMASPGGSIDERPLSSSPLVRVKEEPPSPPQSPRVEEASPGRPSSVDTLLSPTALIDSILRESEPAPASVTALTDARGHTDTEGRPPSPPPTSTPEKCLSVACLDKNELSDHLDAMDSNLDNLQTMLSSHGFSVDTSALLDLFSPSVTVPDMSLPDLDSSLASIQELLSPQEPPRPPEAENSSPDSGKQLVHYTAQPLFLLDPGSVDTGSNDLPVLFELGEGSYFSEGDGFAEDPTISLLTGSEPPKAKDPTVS
Hypoxia-inducible factor 1-alpha (Homo sapiens), sequence (Q16665 whole entry, looked up): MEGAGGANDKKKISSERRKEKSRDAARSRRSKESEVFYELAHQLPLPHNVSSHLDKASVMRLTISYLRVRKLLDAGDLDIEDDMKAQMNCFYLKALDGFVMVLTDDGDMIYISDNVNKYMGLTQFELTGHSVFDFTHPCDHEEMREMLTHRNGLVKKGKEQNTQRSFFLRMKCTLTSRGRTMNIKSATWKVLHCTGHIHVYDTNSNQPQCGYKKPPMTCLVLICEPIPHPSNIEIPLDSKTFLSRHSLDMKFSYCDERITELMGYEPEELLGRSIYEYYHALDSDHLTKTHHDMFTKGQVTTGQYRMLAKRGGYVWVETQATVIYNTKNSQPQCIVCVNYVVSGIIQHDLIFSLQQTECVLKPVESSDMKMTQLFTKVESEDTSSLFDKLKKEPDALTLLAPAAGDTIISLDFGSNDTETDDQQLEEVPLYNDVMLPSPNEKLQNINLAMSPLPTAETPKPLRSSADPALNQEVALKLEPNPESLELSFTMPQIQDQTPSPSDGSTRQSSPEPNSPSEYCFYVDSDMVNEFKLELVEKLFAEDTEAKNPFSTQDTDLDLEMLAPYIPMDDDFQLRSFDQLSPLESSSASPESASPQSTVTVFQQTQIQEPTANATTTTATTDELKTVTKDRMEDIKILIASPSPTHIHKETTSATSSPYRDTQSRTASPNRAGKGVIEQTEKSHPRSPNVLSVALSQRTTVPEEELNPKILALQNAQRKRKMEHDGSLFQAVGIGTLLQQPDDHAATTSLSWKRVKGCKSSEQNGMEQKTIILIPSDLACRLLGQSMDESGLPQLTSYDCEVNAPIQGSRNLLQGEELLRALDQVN
Paired box protein Pax-6 (Homo sapiens), sequence (P26367 whole entry, looked up): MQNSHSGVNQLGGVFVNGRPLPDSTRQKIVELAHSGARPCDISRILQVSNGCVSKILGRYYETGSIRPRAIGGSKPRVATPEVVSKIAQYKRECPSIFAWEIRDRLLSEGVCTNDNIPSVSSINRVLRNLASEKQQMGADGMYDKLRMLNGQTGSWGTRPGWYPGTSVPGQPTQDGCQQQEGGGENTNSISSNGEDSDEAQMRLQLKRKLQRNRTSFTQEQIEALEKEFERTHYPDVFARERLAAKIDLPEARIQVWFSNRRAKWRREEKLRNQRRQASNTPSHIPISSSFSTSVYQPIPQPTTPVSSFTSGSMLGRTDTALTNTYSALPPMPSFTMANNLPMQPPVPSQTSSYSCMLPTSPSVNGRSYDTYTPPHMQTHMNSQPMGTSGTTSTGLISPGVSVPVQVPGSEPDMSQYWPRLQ
Transcription factor Sp1 (Homo sapiens), sequence (P08047 whole entry, looked up): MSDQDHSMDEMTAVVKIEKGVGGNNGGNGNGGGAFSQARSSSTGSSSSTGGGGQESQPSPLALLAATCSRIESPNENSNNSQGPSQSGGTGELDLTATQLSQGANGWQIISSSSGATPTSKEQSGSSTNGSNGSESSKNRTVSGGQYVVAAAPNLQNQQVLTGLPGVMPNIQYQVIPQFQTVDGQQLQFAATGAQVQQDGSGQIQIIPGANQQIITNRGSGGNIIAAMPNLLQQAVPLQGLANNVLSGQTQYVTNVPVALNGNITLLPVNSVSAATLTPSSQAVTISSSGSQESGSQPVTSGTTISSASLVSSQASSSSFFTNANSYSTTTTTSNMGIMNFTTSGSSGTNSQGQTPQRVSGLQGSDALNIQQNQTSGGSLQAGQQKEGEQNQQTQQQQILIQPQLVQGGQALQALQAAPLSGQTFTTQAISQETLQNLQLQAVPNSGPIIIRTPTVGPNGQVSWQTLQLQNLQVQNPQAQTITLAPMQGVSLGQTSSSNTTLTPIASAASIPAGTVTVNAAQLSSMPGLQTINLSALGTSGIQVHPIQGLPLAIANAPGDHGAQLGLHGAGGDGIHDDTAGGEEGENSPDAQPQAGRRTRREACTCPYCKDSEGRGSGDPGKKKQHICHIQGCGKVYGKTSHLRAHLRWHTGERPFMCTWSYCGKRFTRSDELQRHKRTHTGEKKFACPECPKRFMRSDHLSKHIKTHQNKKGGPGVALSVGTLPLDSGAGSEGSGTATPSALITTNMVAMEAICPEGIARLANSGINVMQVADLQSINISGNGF

One may read the AC50 as the midpoint of the concentration-response curve, whichever way the signal moves. For the compound `CCCCc1oc2ccccc2c1C(=O)c1cc(I)c(OCCN(CC)CC)c(I)c1`, the AC50 in experiment [1] was 127 µM (active); in experiment [2], 89.1 µM (active); in experiment [3], 7.78 µM (active); in experiment [5] it was 18.3 µM (active); in experiment [6], 20.2 µM (active); in [7] it was 1.44 µM (active). The AC50 in [10] is 128 µM (active); in experiment [11], 130 µM (active); in experiment [12] it was 19.7 µM (active); in [14], 19.8 µM (active); in experiment [16], 26.1 µM (active); in [18] it was 9.14 µM (active). The compound was called inactive in experiment [4], in experiment [8], in experiment [9], in experiment [13], in experiment [15] and in experiment [17].
With `CCC(=O)O`, the result in experiment [1], in [2], in experiment [3], in [19], in experiment [4] and in [5] was inactive. In addition, the compound was called inactive in [6], in experiment [7], in experiment [8], in experiment [9], in experiment [10] and in [11]. Further, the result in [12], in [13], in experiment [14], in experiment [15], in experiment [16] and in [17] was inactive. Also, the compound was called inactive in [18].
Regarding `Cc1cc(=O)oc2cc(O)ccc12`, the compound was classed as inactive in [1], in experiment [2], in experiment [19], in experiment [4], in [5] and in experiment [20]. For the same compound, the compound was classed as inactive in experiment [6], in experiment [10], in [11], in [12], in [13] and in experiment [14]. The compound was called inactive in experiment [15], in experiment [16], in experiment [17] and in experiment [18]. Also, the AC50 was 42.3 µM (active) in [20]; 8.35 µM (active) and 25.5 µM (active) in experiment [7]; 36 µM (active) in experiment [18].
As for `Cc1ccc(S(=O)(=O)O)cc1`, the compound was called inactive in experiment [1], in [2], in experiment [3], in [19], in experiment [5] and in [6]. In addition, the call in experiment [10], in experiment [11], in experiment [13], in experiment [14], in [15] and in experiment [16] was inactive. The compound was called inactive in experiment [17] and in [18].
